Screening results (PubChem)
The list is not random: actives were taken first. Their share in the collection is about 17%.
DT40 TDP1 no CPT: qHTS for Inhibitors of human tyrosyl-DNA phosphodiesterase 1 (TDP1): qHTS in cells in absence of CPT | actives 15% (n = 420,000) | DT40 Tdp1-/- hTDP1 cells, no CPT, ATP luminescence, 48 h | Potency, µM (titrated, usually from 46.2 µM), for inactives: top-dose activity change, negative = growth inhibition, hits mostly inhibitors; note: % is set by controls: 0 for no effect and ±100 for the full control effect; nearly all actives have a fitted effect of over 55% in size
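Stably hTDP1-transfected Tdp1-null chicken DT40 cells were treated with library compounds minus camptothecin and grown for at least 48 hr at 37 °C, after which cellular ATP was quantified by luminescence.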
HT1080 IDH1KD tx: toxicity to HT-1080 IDH1 knockdown cells (counter line) | AID 686971 | actives 2% (n = 360,000) | HT-1080 IDH1 knockdown viability, ATP luminescence, 48 h | Potency, µM (titrated, usually from 46.1 µM), without a hit: at the top dose activity, negative = toxicity, hits mostly cytotoxic;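 note: 0% = DMSO wells and -100% = cell-free medium wells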
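Knockdown cells (IDH1KD HT-1080) received compounds 2 h after plating at 750 cells/well and were kept 48 h at 37 °C in 5% FBS RPMI. A CellTiter-Glo luminescence read gave % activity for curve fitting.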
DT40 TDP1 CPT: DT40-hTDP1 cell growth loss with CPT | chicken DT40 Tdp1-/-;hTDP1 cells + 20 nM CPT, ATP luminescence, 48 h | AID 686979 | actives 12% (n = 420,000) | Potency, µM (highest dose often 46.2 µM), for inactives: top-dose activity change, negative = growth inhibition, actives largely listed as inhibitors; note: % is set by controls: 0 for no effect and ±100 for the full control effect; nearly all actives have a fitted effect of over 55% in size
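Cell growth measured by CellTiter-Glo luminescence after a minimum 48 h, 37 C compound exposure with 20 nM CPT in Tdp1-knockout DT40 cells stably expressing hTDP1, seeded 400/well; qHTS titration format.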
TGFb inhibitor: inhibitors of TGF-b signaling. HepG2 CAGA-GFP TGF-b/SMAD3 reporter, GFP fluorescence, 18 h; TGF-beta stimulated, 500 pg/mL final. Potency, µM (top dose mostly 46.1 µM), for the others: at the highest dose activity, negative = inhibition, usual class: inhibitors. actives 1.2% (n = 410,000); note: % is set by controls: 0 for no effect and ±100 for the full control effect; nearly all actives have a fitted effect of over 65% in size
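Inhibition of TGF-beta-driven CAGA-GFP reporter expression in HEPG2 cells is measured by cellular GFP fluorescence after 18 h stimulation with 500 pg/mL recombinant TGF-beta in 1% FBS medium at 37 degrees C.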
HT1080NT lethal: kills 2HG-producing HT-1080-NT fibrosarcoma cells | HT-1080-NT fibrosarcoma viability, CellTiter-Glo ATP luminescence, 48 h | Potency, µM (series often up to 46.1 µM), for the others: top-dose activity, negative = less viability, most hits filed as cytotoxic | actives 1.6% (n = 360,000);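 note: NT is the 2HG producing partner of a matched IDH1 knockdown line; 0% = DMSO-treated cells and -100% = media-only wells without cells; nearly all actives have a fitted effect of over 55% in size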
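Luminescent CellTiter-Glo readout after 48 hours of compound exposure at 37 degrees C defined viability of HT-1080-NT cells. Activity was normalized to DMSO wells and cell-free media wells; concentration-response curves were fitted and assigned curve classes.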
HepG2 tox: kills HepG2 cells in TGF-b inhibitor counter-screen | actives 0.76% (n = 410,000) | HepG2 CAGA-GFP viability, ATP luminescence, 18 h | AID 588856 | Potency, µM (doses to about 46.1 µM), without a hit: at the top dose activity change, negative = cytotoxicity, usual class: cytotoxic
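HepG2 CAGA-GFP cells (1000/well, DMEM with 1% FBS) received compound, then TGF-beta at 500 pg/mL final, and were incubated 18 hours at 37 degrees C. Viability was read by CellTiter-Glo luminescence. Media-only wells were set as complete cell-killing and DMSO as no toxicity.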
Active calls of the source: *; ? = inconclusive; . = not tested or not shown; [ ] = remark or other dose. Calls come from the whole dose curve; as a rule, active = well fitted curve in the direction sought with a large enough effect; inconclusive = small, poorly fitted or top-dose-only effect, or another doubt; inactive = no such curve, though single readings can be large; an effect the other way counts as inactive or inconclusive. Potency is the fitted concentration of half-maximal effect.

SMILES	DT40 TDP1 no CPT	HT1080 IDH1KD tx	DT40 TDP1 CPT	TGFb inhibitor	HT1080NT lethal	HepG2 tox
COc1ccccc1NS(=O)(=O)c1ccc(C(=O)NCc2ccc(S(N)(=O)=O)cc2)cc1	15µM*	1%	?	3%	-9%	6%
O=C(Cc1ccccc1)NCCc1csc2nc(-c3ccc(Cl)cc3)nn12	9.2µM*	.	12µM*	-21%	.	-19%
CCOC(=O)c1ccc(CN(Cc2ccc(F)cc2)S(=O)(=O)c2ccc(F)c(C(=O)Nc3ccc(Cl)cc3F)c2)cc1	-9%	.	11%	-5%	.	1%
CCC(=O)Nc1ccc(C(=O)Cn2ncc(Cl)c(Cl)c2=O)cc1	6.5µM*	?	5.2µM*	?	0%	-123%
Cc1cc2c(cc1C)N(C(=O)CSc1nncn1C)C(C)(C)c1ssc(=S)c1-2	?	-13%[9.24 µM]	29µM*	?	?	-38%
Cc1ccc(S(=O)(=O)Nc2ccc(NC(=O)Nc3cccc(C(F)(F)F)c3)cc2)cc1	?	?	18µM*	16µM*	?	18µM*
CCOc1ccc(C(=O)Nc2ccc(-c3nnc4n3CCCCC4)cc2)cc1OCC	?	.	?	17%	.	-1%
Cc1ccc(C)c(N2C(=O)N(Cc3cc(=O)n4ccccc4n3)c3ccccc3S2(=O)=O)c1	?	.	?	?	.	-30%
Cc1oc2ncnc(N3CCOCC3)c2c1C(=O)NCc1ccc(Cl)cc1	-9%	.	0%	7%	.	-7%
Cn1c(-c2ccccc2)c(C#Cc2ccc(N)cc2)c2ccccc21	-21%	-7%	?	3.5µM*	-16%	-14%
Cc1ccc(NC(=O)Cn2c(=O)n(CCCCC(=O)NCCc3ccccc3)c(=O)c3ccccc32)c(C)c1	-24%	.	-20%	-16%	.	-7%
Cc1cccn2c(Nc3ccccc3)c(-c3ccccn3)nc12	21µM*	-11%	18µM*	?	?	-25%
CN(C)CCn1c(NC(=O)c2ccc(Cl)cc2)nc2ccccc21	?	11µM*	?	-10%	?	-4%
COc1ccc(C=CC(=O)c2c(OC)cc(OC)c(OC)c2O)cc1	?	?	?	?	-21%	-42%
Cc1ccc(NC(=O)CN2C(=O)c3cccnc3Sc3ccccc32)c(Br)c1	?	.	?	.	.	-10%
Nc1nc(CSC(=S)N2CCN(c3ccccc3)CC2)nc(Nc2ccccc2)n1	?	-16%	23µM*	?	-8%	14%
Oc1[nH]c2ccccc2c1N=Nc1nc2ccccc2s1	?	0%	?	11%	12%	-21%
CSc1cccc(NC(=O)C2CCCN(S(=O)(=O)c3cccs3)C2)c1 (configuration not stated)	18µM*	-26%	?	1%	-5%	-9%
O=C(c1ccc(N2CCN(CCO)CC2)nc1)N1CCOCC1	18%	2%	-7%	-16%	-1%	0%
COc1ccc(-c2nc3n(n2)C(c2cccnc2)C(C(N)=O)=C(C)N3)cc1 (configuration not stated)	-18%	5%	3%	2%	6%	-17%
COc1ccc(-c2oc(=O)c3cc(OC)c(OC)cc3c2/C=C/c2ccc([N+](=O)[O-])cc2)cc1	?	-5%	?	-8%	0%	-28%
NC(=O)CC(NC(=O)c1ccccc1)c1ccc(N2CCCCCCC2)c([N+](=O)[O-])c1 (configuration not stated)	9.2µM*	0%	8.2µM*	-16%	18%	-22%
Cc1ccc2nc(C3CCCCC3)c(Cc3ccccc3C(F)(F)F)n2c1	16µM*	?	-102%	?	?	-104%
